Screening data: PubChem BioAssay, National Center for Advancing Translational Sciences (NCATS)
Cycloheximide cs = counter-screen hit for Shiga toxin inhibitors, cycloheximide | cell reporter, cycloheximide protein synthesis inhibition counterscreen | max response, % | 300,000 tested, 12% active | AID 2314; in the data active = max response mostly above about 13%, no sharp cut-off; inactive = mostly below about 14%; note: read at 38.3 µM for the half of the compounds with a filed dose
Shiga inhibitor = Shiga toxin inhibition | Vero cells, Shiga toxin protein synthesis inhibition reporter | 290,000 tested, 9.2% active | inhibition, % at 38.7 µM; in the data active = inhibition mostly above about 28%, no sharp cut-off; inactive = mostly below about 43%
Giardia FBPA inh = Giardia lamblia aldolase inhibition; purified Giardia FBPA; Potency, µM (series often up to 59.6 µM), usual class: inhibitors; 290,000 tested, 0.71% active; AID 2451; note: nearly all actives have a fitted effect of over 55% in size
Target sequence (A8B2U2 whole entry, looked up): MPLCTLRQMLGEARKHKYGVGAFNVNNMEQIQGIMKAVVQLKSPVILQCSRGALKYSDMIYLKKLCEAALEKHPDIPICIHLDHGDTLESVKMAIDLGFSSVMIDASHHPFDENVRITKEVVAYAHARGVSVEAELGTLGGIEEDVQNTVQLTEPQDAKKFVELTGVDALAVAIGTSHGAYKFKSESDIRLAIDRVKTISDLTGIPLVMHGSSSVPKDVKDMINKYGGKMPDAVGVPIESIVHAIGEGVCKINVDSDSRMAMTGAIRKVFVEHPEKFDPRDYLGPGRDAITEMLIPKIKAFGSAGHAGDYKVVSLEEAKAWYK
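Giardia FBPA (40 nM reagent) was preincubated 10 min at RT with compound (up to 57.5 uM final), then substrate plus GAPDH/TPI/NAD/arsenate coupling system with diaphorase/resazurin was added; resorufin fluorescence (525/598 nm) was read after 20 min.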
NS1 inh = blocks influenza NS1 protein function; 270,000 tested, 0.4% active; Potency, µM (top dose mostly 46.1 µM); AID 2326; calls by dose curve; note: actives are rising curves; nearly all actives have a fitted effect of over 50% in size
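Compounds were scored for reversing the slow growth caused by influenza A NS1 in S. cerevisiae, measured by optical density at 600 nm. Assay medium contained 2% galactose at pH 6.0; NS1-free yeast of the same strain were the positive control.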
Pf growth 96h = inhibits malaria parasite growth, 96 h | 320,000 tested, 6.9% active | AID 504834 | P. falciparum luciferase reporter growth, 96 h | Potency, µM (highest dose often 28.7 µM), hits mostly inhibitors
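Parasite growth measured via integrated firefly luciferase reporter in P. falciparum. Infected erythrocytes at 2% hematocrit, 0.05% parasitemia final were treated 96 hours at 37 C under 5% CO2, and luminescence was read.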
Pf growth 48h = inhibits P. falciparum growth in the first generation, 48 h. P. falciparum luciferase growth in erythrocytes, 48 h. Potency, µM (titrated, usually from 28.7 µM), usual class: inhibitors. 310,000 tested, 5.9% active
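A one-generation exposure of luciferase-tagged malaria parasites in RPMI 1640/Albumax erythrocyte culture, 37 C and 5% CO2. Inhibition is inferred from decreased luminescence after adding detection reagent.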
Each line names hits and unclear results; the compound was inactive in the other large screens. An excerpt weighted towards active compounds, which were near 21% of everything screened. Unless noted, calls come from the whole dose curve; as a rule, active = well fitted curve in the direction sought with a large enough effect; inconclusive = small, poorly fitted or top-dose-only effect, or another doubt; inactive = no such curve, though single readings can be large; an effect the other way counts as inactive or inconclusive.

CC/C(=N\NC(=O)c1ccccc1)c1c(O)n(C2CCCCC2)c(=O)[nH]c1=O	Cycloheximide cs 34, Shiga inhibitor 51
COc1cc(N(Cc2ccccc2)Cc2ccccc2)c2ncn(C(C)C)c2c1	Pf growth 96h 7.4µM, Pf growth 48h 5.9µM (no result: Cycloheximide cs, Shiga inhibitor, Giardia FBPA inh, NS1 inh)
COc1cc2c(cc1OC)CN(C(=O)CNS(=O)(=O)c1ccc(C)c(C)c1)CC2	Pf growth 96h inconclusive, Pf growth 48h inconclusive
CCn1c(C)nc2cc(C(=O)NNC(=S)Nc3ccc(F)cc3)ccc21	Cycloheximide cs 31, Shiga inhibitor 58
CSc1ccc(CSCC(=O)N2CCN(S(=O)(=O)c3ccc(C)cc3C)CC2)cc1	Pf growth 48h 11.7µM (no result: Cycloheximide cs, Shiga inhibitor, Giardia FBPA inh, NS1 inh)
O=C(OCc1cnc(Cl)s1)c1cccc(Cl)c1	none
O=C(c1ccoc1)N1CCC2(CC1)Oc1ccc(F)cc1C(=O)C21CC(c2ccc(Cl)cc2)=NO1 (stereo not given)	Pf growth 48h inconclusive
COc1ccc(NC(=O)CSc2nccn2C)c([N+](=O)[O-])c1	Cycloheximide cs 23, Shiga inhibitor 60 (no result: NS1 inh)
CN(CCCC(=O)Nc1ccc(OC(F)F)cc1)S(=O)(=O)c1ccc(F)cc1	Pf growth 96h inconclusive, Pf growth 48h inconclusive
O=C(c1ccoc1)N1CCC2(CC1)Oc1ccc(F)cc1C(=O)C21CC(c2ccccc2)=NO1 (stereo not given)	Pf growth 96h 12µM, Pf growth 48h inconclusive
Cc1cc(Cl)ccc1OCC(=O)Nc1ccccc1CO	Cycloheximide cs 25, Shiga inhibitor 50, Pf growth 48h 13µM
Cc1nn(C(C)(C)C)c(OC(=O)c2ccc3c(c2)OCO3)c1Sc1ccccc1	none (no result: Pf growth 96h)
Cn1ccsc1=NC(=O)c1ccc(S(=O)(=O)C(F)F)cc1	Cycloheximide cs 26.4, Shiga inhibitor 69.2 (no result: Giardia FBPA inh)
CC(=O)c1ccc(OC(=O)C2c3ccccc3Oc3ccccc32)cc1	none
O=S(=O)(c1ccccc1)N(CC(O)Cn1c2ccccc2c2ccccc21)c1ccccc1 (stereo not given)	Pf growth 96h 2.3µM, Pf growth 48h inconclusive
COc1ccc(Nc2cnn(-c3nc4ccccc4s3)c(=O)c2Cl)cc1	Cycloheximide cs 48.1, Shiga inhibitor 76.4, Pf growth 96h inconclusive
CCCCCCCNC(=O)C1(CC2CC(c3cccc(Br)c3)=NO2)CCN(C(=O)c2ccccc2)CC1 (stereo not given)	Pf growth 96h inconclusive, Pf growth 48h 13µM (no result: Cycloheximide cs, Shiga inhibitor, Giardia FBPA inh, NS1 inh)
COc1ccc(CCn2c(N)c(S(=O)(=O)c3cccs3)c3nc4ccccc4nc32)cc1OC	Pf growth 96h inconclusive, Pf growth 48h 9.28µM
CSc1ccc(Cl)c(C(=O)NCCOc2ccccc2)c1	Cycloheximide cs 26, Pf growth 96h inconclusive (no result: Giardia FBPA inh)
O=C(CCc1nnc(C2CCCCC2)o1)N1CCC(Oc2cccnc2)CC1	none
O=C(NCCc1ccccc1)C1CCC(=O)N1C1CCCC1 (stereo not given)	none
Cc1ccc(N(CC(=O)NCc2ccco2)S(=O)(=O)c2ccccc2)cc1	Cycloheximide cs 27, Pf growth 48h 13µM
CCC(C)NS(=O)(=O)c1ccc(OCC(=O)Nc2ccc3c(c2)OCCO3)cc1 (stereo not given)	Pf growth 96h inconclusive, Pf growth 48h inconclusive
COc1ccc2oc(C(=O)N3CCCc4ccccc43)c(C)c2c1	Pf growth 48h inconclusive (no result: Cycloheximide cs, Shiga inhibitor, Giardia FBPA inh, NS1 inh)
Cn1c(=O)c2c(SCC(N)=O)nc(CC(C)(C)C)nc2n(C)c1=O	Giardia FBPA inh inconclusive
COc1ccccc1NC1=C(Cl)C(=O)N(C2CCCCC2)C1=O	Pf growth 48h inconclusive
CC(/C=N/NC(=O)c1cc(-c2ccc(C)s2)[nH]n1)=C\c1ccccc1	Pf growth 96h inconclusive
COc1ccc(C(=O)NC2CCC(O)CC2)cc1S(=O)(=O)NCc1ccc(Cl)cc1 (stereo not given)	Pf growth 96h inconclusive, Pf growth 48h 13µM (no result: Cycloheximide cs, Shiga inhibitor, Giardia FBPA inh, NS1 inh)
COc1ccc(NS(=O)(=O)c2cccc(C(=O)N/N=C/c3cccs3)c2)cc1	Pf growth 96h inconclusive, Pf growth 48h inconclusive
O=[N+]([O-])c1cc2c(c(CSc3nnc(Nc4ccccc4)s3)c1)OCOC2	none (no result: Pf growth 96h)
Cc1cc(S(=O)(=O)Nc2ccc3cn[nH]c3c2)c(C)cc1Cl	none
CCCn1ncc(CN2CCC(n3nccc3NC(=O)c3ccccc3Cl)CC2)c1C	Pf growth 96h inconclusive (no result: Giardia FBPA inh)
CCOC(=O)N1CCN(Cc2nc(C3CC3)no2)CC1	none
CCCn1c(CN2CCN(C(C)=O)CC2)nc2cc(S(=O)(=O)N(C)C)ccc21	none
COc1ccccc1CN1C[C@@H]2C[C@@H](C3=Cc4cccc(OC)c4OC3)N3CCC[C@@]23C1=O	Pf growth 48h 4.7µM
COc1cccc(CNc2ccc3c(c2)ncn3C)c1OC	Cycloheximide cs 18.6, Pf growth 48h inconclusive
CCCC(=O)Oc1ccc(N(C(=O)CCC)S(=O)(=O)c2cccc([N+](=O)[O-])c2)cc1	Pf growth 96h 4.7µM
CCSc1nnc(NC(=O)CCNS(=O)(=O)c2ccccc2F)s1	Pf growth 96h inconclusive
CCOC(=O)C1CCCN(C(=O)CNC(=O)c2nn(-c3ccc(OC)c(Cl)c3)c(=O)c3ccccc23)C1 (stereo not given)	Pf growth 96h inconclusive, Pf growth 48h inconclusive
Cc1ccccc1C(=O)NC(=S)Nc1ccccc1[N+](=O)[O-]	Pf growth 96h inconclusive
COc1cc(-c2c(-c3ccc4c(c3)OCO4)noc2-c2ccsc2)ccc1F	Cycloheximide cs 14.6, Pf growth 96h inconclusive, Pf growth 48h inconclusive
O=C(NCC1CCCO1)C(=O)N/N=C/c1cccc(Cl)c1 (stereo not given)	Pf growth 96h inconclusive (no result: Giardia FBPA inh)
CCOC(=O)C1(CCOc2ccccc2)CCN(Cc2cc(OC)ccc2OC)CC1	Pf growth 48h inconclusive
Cc1c(Cc2ccccc2)c(=O)oc2cc(OC(C)C(=O)NCC3CCC(C(=O)O)CC3)c(Cl)cc12 (stereo not given)	Pf growth 96h 10µM
O=C(NCc1ccncc1)C1CCC(=O)N(CCc2ccc(Cl)cc2)C1 (stereo not given)	Pf growth 96h 9.3µM, Pf growth 48h inconclusive
Nc1c(S(=O)(=O)c2cccs2)c2nc3ccccc3nc2n1Cc1ccc2c(c1)OCO2	NS1 inh inconclusive, Pf growth 48h 14.7µM (no result: Pf growth 96h)
Cc1ccccc1CC(=O)Nc1ccc(C(=O)N2CCCC2)cc1	Cycloheximide cs 25
CCOc1ncccc1C(=O)OCC(=O)NC1CCCCCC1	Pf growth 96h inconclusive (no result: Cycloheximide cs, Shiga inhibitor, Giardia FBPA inh, NS1 inh)
NS(=O)(=O)c1ccc(CNC(=O)CNC(=O)c2ccc(Br)o2)cc1	none
COc1ccc(NC(=O)COc2ccc3c(c2)OCO3)cc1	none
CCN1CCN(CCNC(=O)c2ccc3c(c2)N(Cc2cccc(Cl)c2)C(=O)c2ccccc2S3=O)CC1 (stereo not given)	Pf growth 96h inconclusive, Pf growth 48h 12µM
O=C(NC(=S)NCC1CCCO1)c1ccc(Cl)cc1 (stereo not given)	Cycloheximide cs 29, Shiga inhibitor 41
CCCCN(C(=O)c1ccc(S(=O)(=O)N2CCCC2)cc1)C1CCS(=O)(=O)C1 (stereo not given)	none (no result: Cycloheximide cs, Shiga inhibitor, Giardia FBPA inh, NS1 inh)
